According to PubChem BioAssay (NCI):
The panel holds about 83,000 compounds, 20% with a hit somewhere; the sample as a whole holds those more often.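 Step 1: grow cells in 96-well plates. Step 2: add test compound at a single concentration. Step 3: incubate 48 h. Step 4: record percent growth.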 Active and inactive are the calls of the source. How the source made its calls: active means growth percent below 10; inactive means the rest.

Experiments:
Experiment in all cases: NCI-60 one-dose screen, 48 h (100 = growth as untreated, 0 = no growth, -100 = all killed)
Details in all cases: 10 µM unless noted
RPMI-8226 leukemia = system: RPMI-8226 leukemia
OVCAR-8 ovarian = system: OVCAR-8 ovarian
OVCAR-5 ovarian = system: OVCAR-5 ovarian
OVCAR-4 ovarian = system: OVCAR-4 ovarian
SK-OV-3 ovarian = system: SK-OV-3 ovarian
NCI/ADR-RES ovarian = system: NCI/ADR-RES ovarian
T-47D breast = system: T-47D breast
OVCAR-3 ovarian = system: OVCAR-3 ovarian
HS 578T breast = system: HS 578T breast
IGROV1 ovarian = system: IGROV1 ovarian

Measured: growth

S=C(c1ccccc1)N1CCN(c2cccc(Cl)c2)CC1
inactive: RPMI-8226 leukemia 86.9% | OVCAR-8 ovarian 102% | OVCAR-5 ovarian 97.2% | OVCAR-4 ovarian 120% | SK-OV-3 ovarian 103% | NCI/ADR-RES ovarian 103% | T-47D breast 96.9%

COc1cc2c(c(OC)c1OC)CCc1cnoc1-2
inactive: RPMI-8226 leukemia 98.1% | OVCAR-8 ovarian 102% | OVCAR-5 ovarian 91.9% | OVCAR-4 ovarian 95% | SK-OV-3 ovarian 109% | OVCAR-3 ovarian 116% | HS 578T breast 106% | NCI/ADR-RES ovarian 94.3% | T-47D breast 97.7%

C=C(C)[C@H]1CC/C(C)=C/CC[C@]2(C)O[C@H]2CC/C(C=O)=C\C1O (some centres not stated)
active: RPMI-8226 leukemia -17.5%
inactive: OVCAR-8 ovarian 107% | OVCAR-5 ovarian 101% | OVCAR-4 ovarian 109% | SK-OV-3 ovarian 102% | OVCAR-3 ovarian 124% | HS 578T breast 114% | NCI/ADR-RES ovarian 109% | T-47D breast 102%

CCCCCCCCCCC[C@@H](C[C@H]1OC(=O)[C@H]1CCCCCC)OC(=O)[C@@H](CC(C)C)NC=O
inactive: OVCAR-8 ovarian 62.9% | OVCAR-5 ovarian 94.4% | SK-OV-3 ovarian 88.1% | IGROV1 ovarian 60.3% | OVCAR-3 ovarian 69% | HS 578T breast 53.6% | NCI/ADR-RES ovarian 37.5% | T-47D breast 76.5%
active: RPMI-8226 leukemia 0.857%

S=C(Nc1ccc(C2=NCCN2)cc1)Nc1ccc(C2=NCCN2)cc1
inactive: RPMI-8226 leukemia 94.4% | OVCAR-8 ovarian 96.2% | OVCAR-5 ovarian 97.7% | SK-OV-3 ovarian 108% | IGROV1 ovarian 108% | HS 578T breast 110% | NCI/ADR-RES ovarian 93.2% | T-47D breast 83.2%

CCC[C@H](N[C@@H](C)C(=O)N1[C@H](C(=O)O)C[C@@H]2CCCC[C@@H]21)C(=O)OCC
inactive: RPMI-8226 leukemia 109% | OVCAR-8 ovarian 102% | OVCAR-5 ovarian 88.9% | SK-OV-3 ovarian 113% | IGROV1 ovarian 108% | OVCAR-3 ovarian 104% | HS 578T breast 98% | NCI/ADR-RES ovarian 98.5% | T-47D breast 124%

O=C(Nc1cccc2ccccc12)c1cc2c(cc1Br)OCO2
inactive: RPMI-8226 leukemia 66.1% | OVCAR-8 ovarian 106% | OVCAR-5 ovarian 96.8% | OVCAR-4 ovarian 83.5% | SK-OV-3 ovarian 80.9% | HS 578T breast 125% | NCI/ADR-RES ovarian 92.5% | T-47D breast 83.9%

O=C(Nc1ncc([N+](=O)[O-])s1)c1cccc([N+](=O)[O-])c1
active: RPMI-8226 leukemia -6.2%
inactive: OVCAR-8 ovarian 43.1% | OVCAR-5 ovarian 87.6% | OVCAR-4 ovarian 40.5% | SK-OV-3 ovarian 64.1% | HS 578T breast 49.2% | NCI/ADR-RES ovarian 39.9% | T-47D breast 24.7%

Cn1c(N)c(N=O)c(=O)[nH]c1=O
inactive: RPMI-8226 leukemia 83.9% | OVCAR-8 ovarian 104% | OVCAR-5 ovarian 106% | SK-OV-3 ovarian 115% | IGROV1 ovarian 107% | OVCAR-3 ovarian 112% | HS 578T breast 99.8% | NCI/ADR-RES ovarian 103% | T-47D breast 98%

O=C1C2C3C=CC(O3)C2C(=O)N1Nc1ccccc1 (configuration not stated)
inactive: RPMI-8226 leukemia 108% | OVCAR-8 ovarian 105% | OVCAR-5 ovarian 97.4% | OVCAR-4 ovarian 102% | SK-OV-3 ovarian 118% | OVCAR-3 ovarian 113% | HS 578T breast 111% | NCI/ADR-RES ovarian 105% | T-47D breast 112%

O=C(/C(=C/c1cccc([N+](=O)[O-])c1)c1ccccc1)c1ccccc1
active: RPMI-8226 leukemia -7.27%
inactive: OVCAR-8 ovarian 13% | OVCAR-5 ovarian 74.5% | OVCAR-4 ovarian 42.9% | SK-OV-3 ovarian 105% | OVCAR-3 ovarian 23.4% | HS 578T breast 44.9% | NCI/ADR-RES ovarian 35.8% | T-47D breast 69.8%

CCC(CCC(C)C1CCC2C3CC=C4CC(O)CCC4(C)C3CCC12C)C(C)C (configuration not stated) (tested in a mixture with another compound)
inactive: RPMI-8226 leukemia 81.4% | OVCAR-8 ovarian 89.9% | OVCAR-5 ovarian 103% | OVCAR-4 ovarian 93.7% | SK-OV-3 ovarian 127% | OVCAR-3 ovarian 103% | HS 578T breast 87.3% | NCI/ADR-RES ovarian 59.6% | T-47D breast 95.3%

Cc1cc(C(=O)O)c(C)cc1C(=O)O
inactive: RPMI-8226 leukemia 102% | OVCAR-8 ovarian 104% | OVCAR-5 ovarian 96% | SK-OV-3 ovarian 106% | IGROV1 ovarian 85.3% | OVCAR-3 ovarian 136% | HS 578T breast 122% | NCI/ADR-RES ovarian 105% | T-47D breast 104%

O=C1NCN(CCO)CN1
inactive: RPMI-8226 leukemia 85.6% | OVCAR-5 ovarian 101% | OVCAR-4 ovarian 98.5% | SK-OV-3 ovarian 95.4% | IGROV1 ovarian 115% | OVCAR-3 ovarian 107% | HS 578T breast 96.7% | NCI/ADR-RES ovarian 102% | T-47D breast 89.9%

CO[C@H]1/C=C/O[C@@]2(C)Oc3c(C)c(O)c4c(O)c(c(/C=N/N5CCN(C)CC5)c(O)c4c3C2=O)NC(=O)/C(C)=C\C=C\C(C)[C@H](O)[C@@H](C)[C@@H](O)[C@@H](C)[C@@H](OC(C)=O)[C@@H]1C (some centres not stated)
inactive: RPMI-8226 leukemia 108% | OVCAR-8 ovarian 100% | OVCAR-4 ovarian 103% | SK-OV-3 ovarian 113% | IGROV1 ovarian 105% | OVCAR-3 ovarian 107% | HS 578T breast 109% | NCI/ADR-RES ovarian 105% | T-47D breast 107%

COc1ccc(/C=C(\C#N)c2ccccc2)cc1
inactive: RPMI-8226 leukemia 84.7% | OVCAR-5 ovarian 92.1% | OVCAR-4 ovarian 85.9% | SK-OV-3 ovarian 114% | IGROV1 ovarian 87.9% | OVCAR-3 ovarian 95.1% | HS 578T breast 85.7% | NCI/ADR-RES ovarian 78% | T-47D breast 88.6%

O=C(Cc1ccccn1)C(F)(F)C(F)(F)C(F)(F)F
inactive: RPMI-8226 leukemia 100% | OVCAR-5 ovarian 113% | OVCAR-4 ovarian 109% | SK-OV-3 ovarian 109% | IGROV1 ovarian 123% | OVCAR-3 ovarian 112% | HS 578T breast 102% | NCI/ADR-RES ovarian 104% | T-47D breast 102%

O=C(C(Br)Br)C(Br)C(Br)c1ccccc1 (configuration not stated)
inactive: RPMI-8226 leukemia 78.1% | OVCAR-5 ovarian 108% | OVCAR-4 ovarian 43.1% | SK-OV-3 ovarian 116% | IGROV1 ovarian 84.3% | HS 578T breast 104% | NCI/ADR-RES ovarian 94.5% | T-47D breast 49.7%
active: OVCAR-3 ovarian 1.96%

Clc1ccc(-c2nc(-c3cccs3)no2)c(Cl)c1
inactive: RPMI-8226 leukemia 86% | OVCAR-8 ovarian 97.1% | SK-OV-3 ovarian 93.9% | IGROV1 ovarian 66.8% | OVCAR-3 ovarian 99.2% | HS 578T breast 96.1% | NCI/ADR-RES ovarian 103% | T-47D breast 51.7%

COc1ccc(/C=N/NC(=O)c2ccc(S(C)(=O)=O)cc2)cc1OC
inactive: RPMI-8226 leukemia 97.1% | OVCAR-5 ovarian 111% | OVCAR-4 ovarian 96.2% | SK-OV-3 ovarian 102% | IGROV1 ovarian 109% | OVCAR-3 ovarian 108% | HS 578T breast 102% | NCI/ADR-RES ovarian 108% | T-47D breast 96.6%

Oc1ccccc1/C=N\Nc1ccccc1
inactive: RPMI-8226 leukemia 43.7% | OVCAR-5 ovarian 55.5% | OVCAR-4 ovarian 84% | SK-OV-3 ovarian 108% | IGROV1 ovarian 57.3% | OVCAR-3 ovarian 79.1% | HS 578T breast 80.8% | NCI/ADR-RES ovarian 44.1% | T-47D breast 44.5%

O=C1/C(=C/c2ccc([N+](=O)[O-])s2)Oc2ccc(Br)cc21
active: RPMI-8226 leukemia -6.04% | OVCAR-5 ovarian -66.8% | OVCAR-4 ovarian -75.8% | SK-OV-3 ovarian -34.3% | IGROV1 ovarian -45.9% | OVCAR-3 ovarian -65.3% | NCI/ADR-RES ovarian -31.2% | T-47D breast -55.7%
inactive: HS 578T breast 16.2%

NS(=O)(=O)c1ccc(NC2=C(Cl)C(=O)c3ccccc3C2=O)cc1
inactive: RPMI-8226 leukemia 61.2% | OVCAR-5 ovarian 102% | OVCAR-4 ovarian 94.4% | SK-OV-3 ovarian 90.2% | IGROV1 ovarian 75.3% | OVCAR-3 ovarian 98% | HS 578T breast 142% | NCI/ADR-RES ovarian 93.6%
active: T-47D breast -48.3%

Cn1c(=O)c2c(nc(Br)n2CCC(=O)Nc2ccc(F)cc2)n(C)c1=O
inactive: RPMI-8226 leukemia 101% | OVCAR-5 ovarian 94.7% | OVCAR-4 ovarian 114% | SK-OV-3 ovarian 83.6% | IGROV1 ovarian 107% | OVCAR-3 ovarian 125% | HS 578T breast 102% | NCI/ADR-RES ovarian 101% | T-47D breast 97.3%

COc1ccc(C(=O)Nc2nc(-c3ccc(Cl)cc3)cs2)cc1
inactive: RPMI-8226 leukemia 94.4% | OVCAR-5 ovarian 87% | OVCAR-4 ovarian 108% | SK-OV-3 ovarian 87.1% | IGROV1 ovarian 112% | OVCAR-3 ovarian 111% | HS 578T breast 94.3% | NCI/ADR-RES ovarian 120% | T-47D breast 89.1%

CCC1=C(c2ccc(OC)cc2)C(C)(C)Oc2c1ccc(O)c2CN1CCCC1
inactive: OVCAR-5 ovarian 68.3% | OVCAR-4 ovarian 60% | SK-OV-3 ovarian 73.9% | IGROV1 ovarian 51.4% | OVCAR-3 ovarian 54.7% | HS 578T breast 59.3% | NCI/ADR-RES ovarian 39.1%
active: RPMI-8226 leukemia 0.544% | T-47D breast -41.2%

COc1cc(/C=C/C(=O)Nc2cccnc2Nc2cc(OC)c(OC)c(OC)c2)cc(OC)c1OC
inactive: RPMI-8226 leukemia 66.9% | OVCAR-5 ovarian 99.3% | OVCAR-4 ovarian 92.7% | SK-OV-3 ovarian 112% | IGROV1 ovarian 112% | OVCAR-3 ovarian 114% | HS 578T breast 96.6% | NCI/ADR-RES ovarian 83.5% | T-47D breast 100%

COc1ccc(-c2nc3sccn3c2-c2ccnc(S(C)(=O)=O)n2)cc1
inactive: RPMI-8226 leukemia 86.5% | OVCAR-5 ovarian 96.7% | OVCAR-4 ovarian 80.4% | SK-OV-3 ovarian 105% | IGROV1 ovarian 37.9% | OVCAR-3 ovarian 84.3% | HS 578T breast 94.3% | NCI/ADR-RES ovarian 104% | T-47D breast 36.4%

CC(C)[C@H]1CC[C@H]2[C@@H](CC[C@H]3[C@](C)(CN)CCC[C@]23C)C1
inactive: RPMI-8226 leukemia 21.6% | OVCAR-5 ovarian 74.7% | OVCAR-4 ovarian 67.6% | SK-OV-3 ovarian 111% | IGROV1 ovarian 92.6% | OVCAR-3 ovarian 22.7% | HS 578T breast 94.6% | NCI/ADR-RES ovarian 89.5% | T-47D breast 64%

O=C(O)c1ccccc1C(=O)OC1CCCC2CCCC21 (configuration not stated)
inactive: RPMI-8226 leukemia 111% | OVCAR-8 ovarian 106% | OVCAR-5 ovarian 99.2% | SK-OV-3 ovarian 112% | OVCAR-3 ovarian 122% | NCI/ADR-RES ovarian 99% | T-47D breast 96.1%
